Assay outcomes deposited in PubChem BioAssay by National Center for Advancing Translational Sciences (NCATS).
Only some compounds are listed: those with a hit (about 2.8% of all), similar ones and a draw of the others.
POLK inh: DNA polymerase kappa (human) inhibition; Q9UBT6; purified Pol kappa, fluorescent DNA synthesis assay, 10 min; Potency, µM (titrated, usually from 107 µM), for inactives: top-dose activity, negative = inhibition, hits mostly inhibitors; hit rate 0.53% among 400,000; AID 588579; further: potency means the concentration at half of the fitted maximal effect; on the % scale 0 is the no-effect control and ±100 the full control effect
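10 nM Pol kappa was preincubated with compounds for 15 min at room temperature. Reaction started with 50 nM (final) substrate. Fluorescence read kinetically at 0 and 10 min.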
Pol eta inh: DNA polymerase eta (human) inhibition | AID 588591 | Potency, µM (highest dose often 114 µM), for inactives: at the top dose activity change, negative = inhibition, hits mostly inhibitors | recombinant Pol eta, fluorescent DNA replication assay | hit rate 1.2% among 390,000; further: potency means the concentration at half of the fitted maximal effect; on the % scale 0 is the no-effect control and ±100 the full control effect
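Pol eta at 10 nM preincubated with compounds 15 min at room temperature; reaction started with fluorescent substrate (50 nM final) and read kinetically at 0 and 10 min.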
PI5P4Ka inh: PI5P4K alpha (human) kinase inhibition. PI5P4Kalpha enzyme, ADP-Glo luminescence, 60 min; hits give low values. max response, %. hit rate 1.2% among 330,000. AID 652105; active means max response of -50% or lower; inconclusive means between -30% and -50%; inactive means -30% or higher; further: value at the top dose of about 77 µM; on the % scale 0 is the no-effect control and ±100 the full control effect
Target sequence (P48426 whole entry, looked up): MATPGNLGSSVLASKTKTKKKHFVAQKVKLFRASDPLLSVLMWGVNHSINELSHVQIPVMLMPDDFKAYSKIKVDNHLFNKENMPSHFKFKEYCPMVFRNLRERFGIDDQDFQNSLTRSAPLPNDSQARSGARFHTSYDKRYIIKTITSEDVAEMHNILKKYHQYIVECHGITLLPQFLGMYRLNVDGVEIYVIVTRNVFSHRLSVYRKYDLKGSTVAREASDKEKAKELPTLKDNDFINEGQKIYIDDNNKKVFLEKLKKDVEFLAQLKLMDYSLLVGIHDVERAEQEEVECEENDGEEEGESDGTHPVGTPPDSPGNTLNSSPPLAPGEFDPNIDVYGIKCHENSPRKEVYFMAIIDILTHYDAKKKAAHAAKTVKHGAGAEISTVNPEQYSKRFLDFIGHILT
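Human PI5P4Kalpha with substrate in 0.038 M HEPES pH 7.4, 0.28 mM EGTA, 0.1% CHAPS, 5% DMSO; reaction started with 5 microM ATP (final), 60 min at room temperature. ADP formed read by ADP-Glo luminescence.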
POLI inh: blocks human DNA polymerase iota activity | Q9UNA4 | Pol iota fluorescent replication assay, 10 min | Potency, µM (doses to about 115 µM), without a hit: at the highest dose activity, negative = inhibition, most hits filed as inhibitors | hit rate 1% among 390,000; further: potency means the concentration at half of the fitted maximal effect
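Fluorescent replication assay read twice, at 0 min and 10 min after adding 50 nM (final) substrate. Enzyme (10 nM) and compounds were first incubated 15 min at room temperature; enzyme-free buffer wells were negative controls.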
WRN helicase inh: inhibitors of human WRN helicase; Q14191; hit rate 0.46% among 360,000; Potency, µM (series often up to 114 µM), without a hit: top-dose activity change, negative = inhibition, most hits filed as inhibitors; AID 651768; WRN helicase unwinding, fluorescent forked duplex, kinetic; further: potency means the concentration at half of the fitted maximal effect; on the % scale 0 is the no-effect control and ±100 the full control effect; nearly all actives have a fitted effect of over 55% in size
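Primary qHTS, 1536-well format. 20 nM WRN + compound, 15 min RT; start with 100 nM forked fluorophore/quencher duplex, 2 mM ATP (final); kinetic read ex 525/em 598 nm.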
POLB inh: blocks human DNA polymerase beta activity. P06746. Pol beta primer extension/strand displacement, fluorescence kinetic. Potency, µM (highest dose often 114 µM), for inactives: at the highest dose activity change, negative = inhibition, usual class: inhibitors. hit rate 1.3% among 340,000. AID 485314; further: potency means the concentration at half of the fitted maximal effect; on the % scale 0 is the no-effect control and ±100 the full control effect
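10 nM enzyme + cpd, 15 min RT; start with substrate 50 nM final; read 0 min and after 10 min RT. Corrected, normalized data; 4-parameter Hill curve fit.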
Active calls of the source: *; ? = inconclusive; . = no result shown; [ ] = dose if it differs, or a comment. Unless noted, the call rests on the fitted dose curve; in most records, active means well fitted curve in the direction sought with a large enough effect; inconclusive means small, poorly fitted or top-dose-only effect, or another doubt; inactive means no such curve, though single readings can be large; an effect the other way counts as inactive or inconclusive.

SMILES	POLK inh	Pol eta inh	PI5P4Ka inh	POLI inh	WRN helicase inh	POLB inh
CCOc1ccc(C(=O)NC(C(=O)N2CCC2)C(C)C)cc1 (stereo unspecified)	-13.9%	-12.6%	2.2	-6.4%	7.4%	.
CCOc1ccccc1N1CCN(CC(=O)N(C2CCCC2)C2CCS(=O)(=O)C2)CC1 (stereo unspecified)	-12.1%	-9.8%	-6.1	-16.7%	8.7%	.
O=C(N/N=C/c1cccnc1)c1cc(-c2ccccc2OCc2ccccc2)n[nH]1	-31.0%	2.5%	-12.7	51.3%	-28.6%	79.4µM*
Cc1scc(C(=O)NCc2ccco2)c1-c1ccccc1	-13.2%	?	.	?	-26.8%[57.1 µM]	22.4µM*
CCn1nnc(NC(=O)CSc2ccc(Cl)cc2)n1	79.4µM*	50.1µM*	.	25.1µM*	?	25.1µM*
COCCn1c(C)cc(C(=O)COC(=O)c2ccc3ncsc3c2)c1C	-12.5%	?	-57.8*	?	-32.9%	?
Cc1c(C(=O)N2CCN(C)CC2)oc2ccc(Br)cc12	-5.0%	-6.2%	9.9	-15.4%	-4.9%	16.3%
O=C(COc1ccccc1[N+](=O)[O-])OCC(=O)c1ccc(Br)s1	-21.1%	79.4µM*	?	-19.3%	-5.3%[11.6 µM]	.
O=C(O)CCc1ccc(-c2ccc(F)cc2)n1Cc1ccco1	-12.5%	-10.5%	.	-15.3%	-16.8%	-23.6%
CCc1cccc(NC(=O)C2CCCN(c3ncnc4onc(-c5ccc(F)cc5)c34)C2)c1 (stereo unspecified)	-7.0%	-18.7%	.	-2.6%	.	-2.6%
CCc1ccccc1NS(=O)(=O)c1ccc2[nH]cc(C(=O)N3CCCCC3)c(=O)c2c1	-9.6%	8.8%	.	?	.	22.4µM*
CC(C)c1ccc(NC2CCCN(C(=O)CSc3nncn3C)C2)cc1 (stereo unspecified)	4.8%	6.3%	-8.1	17.4%	-1.1%	19.2%
COc1cc2sc3cc(NCc4ccc(C)o4)ccc3c(=O)c2cc1OC	79.4µM*	-22.4%	-9.3	22.4µM*	-10.6%[11.6 µM]	.
O=C(CCCn1c(=S)[nH]c2cc3c(cc2c1=O)OCO3)NCc1cccc(Cl)c1	?	-16.6%	-6.4	44.7µM*	-2.8%[11.6 µM]	1.3%
Cc1ccc(Cl)c2sc(N3CCN(C(=O)C4CC4)CC3)nc12	-4.2%[60.1 µM]	-6.1%	.	24.4%	.	?
Nc1cc2c(cc1Cl)-c1ccc([N+](=O)[O-])cc1C2=NO	-18.6%	-15.5%	-8.5	-10.5%	1.7%	.
O=C(Nc1cccc(S(=O)(=O)NC2=NCCCCC2)c1)C1COc2ccccc2O1 (stereo unspecified)	-24.3%	?	?	?	?	12.6µM*
CCCC[n+]1c(/C=C/c2ccc(N(C)C)cc2)sc2ccccc21	?	.	.	50.1µM*	.	.
COc1ccc2ccccc2c1/C=N/N1C(=O)CSC1=S	-35.7%	-13.4%	-20.8	28.7%	?	-1.9%
O=C(Nc1ccc2nc(-c3cccs3)c(-c3cccs3)nc2c1)N1CCCC1	3.2%	.	.	47.5%	.	.
Cc1ccc(C(=O)c2cn(Cc3cccc(F)c3)c3nc(C)ccc3c2=O)cc1	-6.2%	-18.8%	.	11.0%	.	5.3%
O=C(CCCCCn1c(=S)[nH]c2cc3c(cc2c1=O)OCO3)N1CCN(C(=O)c2ccco2)CC1	-30.4%	?	-3.2	28.2µM*	?	?
Cc1ccnc2nc(C(=O)OCC(=O)N(Cc3ccccc3)C(C)C)nn12	11.2%	-8.1%	0.4	-5.5%	-1.1%	.
O=C(NCc1ccco1)/C(=C\c1ccco1)NC(=O)c1cccs1	-13.1%	-20.8%	-2.9	70.6%	4.6%	22.4µM*
Cc1ccc(-n2ccc(=O)c(C(=O)Nc3ccc(S(=O)(=O)Nc4nccs4)cc3)n2)cc1	-9.6%	79.4µM*	-24.5	35.5%	?	?
SMILES	POLK inh	Pol eta inh	PI5P4Ka inh	POLI inh	WRN helicase inh	POLB inh
CC1=NN2C(=N)/C(=C\c3cc(C)n(-c4cccc(C)c4)c3C)C(=O)N=C2S1	-10.5%	-18.1%	-15.8	-22.4%[58.9 µM]	-19.4%	0.1%
O=C(O)c1ccc(-c2nc3ccccc3s2)o1	7.4%	26.2%	-24.0	?	4.4%	-16.6%
Oc1c(C=C2N=c3ccccc3=N2)sc(=S)n1-c1ccccc1	0.4%	-15.5%	-6.2	29.9%	2.9%	35.8%
COc1ccc(NC(=O)/C(C#N)=C/c2ccc(-c3ccccc3C(=O)O)o2)cc1	-22.1%	-17.0%	-0.1	18.2%	-14.9%	23.2%
O=C(NCc1ccccn1)[C@@H]1CCCN1C(=O)[C@@H]1CCCN1	.	.	3.7	.	-0.9%	.
CCc1c(O)nc(SCC(=O)NCc2ccco2)[nH]c1=O	-28.0%	-0.8%	-20.8	?	-14.6%	-4.0%
O=c1cc(O)n(-c2ccccc2)c(=S)[nH]1	2.0%	-2.3%	?	?	-31.7%	22.2%
Cc1ccc(N(Cc2cc3ccc(C)cc3[nH]c2=O)S(C)(=O)=O)c(C)c1	5.3%	-10.9%	-3.3	1.6%	2.8%	-4.6%
O=C(CSc1nnc(CNC(=O)c2ccco2)o1)Nc1cccc(F)c1	-7.2%	-5.2%	-1.6	0.9%	-5.8%[57.1 µM]	7.2%
CCc1ccccc1N(CC(=O)NCc1ccco1)C(=O)c1snc(C(N)=O)c1N	-35.1%	20µM*	-25.2	?	-19.3%	50.1µM*
Cc1ccc(-n2nc(C)c3c(C)cc(=O)n(CC(=O)Nc4cccc(C)c4C)c32)cc1	-4.5%	?	.	1.3%	.	10.0%
O=c1[nH]c(=S)c2[nH]c(=S)n(-c3ccccc3)c2[nH]1	-23.3%	-4.5%	-83.8*	58.6%	-3.6%	.
COc1ccc(Cl)cc1C(=O)Nc1nc2ccccc2[nH]1	-30.5%	-14.4%	-0.5	79.4µM*	-8.1%	44.7µM*
CCCCN(CC)C(=O)CSc1c2c(nc3ccc(Cl)cc13)CCCC2	-11.2%	2.6%	.	24.2%	.	-11.5%
CC(=O)NC(Cc1ccc(O)cc1)C(=O)NCC(N)C(=O)c1ccccc1 (stereo unspecified)	0.0%	.	.	-10.4%	.	.
Cc1oc2c(cc(NS(=O)(=O)c3ccc(F)cc3)c3ccccc32)c1C(=O)O	-30.1%	?	?	?	-26.7%	-15.6%
CCOC(=O)c1ccc(NC(=O)CSCc2ccco2)cc1	?	?	.	25.1µM*	?	?
COc1ccc(Br)cc1C1Nc2cccc3cccc(c23)N1	-2.1%	-18.5%	5.2	53.2%	-5.5%	79.4µM*
Cn1c(=O)c2[nH]c(=S)n(Cc3ccccc3)c2n(C)c1=O	-3.1%	-14.5%	-3.2	16.8%	-3.9%	.
